Results as given in the supplement of paper PMC3334620.
In all, about 33,000 sequences were measured (“E-score (-0.5 to 0.5)”: median about -0.056, highest 2% from about 0.38 on). The list comes from a sample in which the highest values are over-represented; it also holds similar and randomly drawn sequences.

Biological target: Stb4 (UniProt P50104)
Experiment: PBM E-score (8-mer binding enrichment) (E-score (-0.5 to 0.5)); higher = stronger / more preferred TF binding
Conditions: protein concentration: 200 nM; construct: GST-DNA-binding domain
Description: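 Universal 'all 10-mer' protein binding microarrays (Agilent AMADID 015681) probed with GST-tagged S. cerevisiae TFs (full-length or DBD) made by in vitro transcription/translation (PURExpress), about 100-200 nM. Bound TF was detected with fluorescent anti-GST. Each ungapped 8-mer (which stands for itself and its reverse complement) is scored by the PBM enrichment score (E-score), a modified Wilcoxon-Mann-Whitney statistic from -0.5 to +0.5, computed with the Universal PBM Analysis Suite. Scale: above 0.35 generally sequence-specific binding.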

UniProt P50104, sequence (P50104 whole entry): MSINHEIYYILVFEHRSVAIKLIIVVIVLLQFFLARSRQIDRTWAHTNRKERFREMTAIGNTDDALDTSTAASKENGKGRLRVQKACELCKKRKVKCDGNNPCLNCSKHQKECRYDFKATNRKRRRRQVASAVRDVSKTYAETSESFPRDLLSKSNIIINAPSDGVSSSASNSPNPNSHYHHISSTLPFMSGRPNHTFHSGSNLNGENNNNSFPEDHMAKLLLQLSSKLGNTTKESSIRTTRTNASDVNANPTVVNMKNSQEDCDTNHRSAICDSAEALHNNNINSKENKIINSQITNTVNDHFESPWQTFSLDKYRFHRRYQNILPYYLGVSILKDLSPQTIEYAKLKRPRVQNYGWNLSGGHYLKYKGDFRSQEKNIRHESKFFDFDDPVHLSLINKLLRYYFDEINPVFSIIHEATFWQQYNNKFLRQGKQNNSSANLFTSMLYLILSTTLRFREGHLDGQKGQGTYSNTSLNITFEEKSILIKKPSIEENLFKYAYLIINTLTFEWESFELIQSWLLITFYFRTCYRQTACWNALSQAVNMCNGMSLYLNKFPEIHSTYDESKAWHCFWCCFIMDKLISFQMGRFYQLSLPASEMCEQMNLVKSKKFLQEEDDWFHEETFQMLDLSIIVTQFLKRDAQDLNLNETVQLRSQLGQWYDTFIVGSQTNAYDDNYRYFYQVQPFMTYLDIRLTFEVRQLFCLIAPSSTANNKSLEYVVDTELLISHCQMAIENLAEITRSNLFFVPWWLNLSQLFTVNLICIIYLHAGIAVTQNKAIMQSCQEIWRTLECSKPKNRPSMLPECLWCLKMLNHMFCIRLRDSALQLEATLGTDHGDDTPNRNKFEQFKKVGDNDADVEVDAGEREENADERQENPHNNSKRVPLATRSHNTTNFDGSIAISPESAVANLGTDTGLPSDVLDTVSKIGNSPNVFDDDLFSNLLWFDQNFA

Row | Sequence | PBM E-score
1 | CACTCTAA | -0.151
2 | CACCGAAC | 0.224
3 | CCGACCCG | 0.407
4 | CCCGAATA | 0.397
5 | AGATCTAG | -0.255
6 | CTCGGGTC | 0.434
7 | CGGGTTTC | 0.277
8 | GCACGGGA | 0.305
9 | AATGGTTG | 0.02
10 | CCAGGCTA | -0.289
11 | ATCCGATA | 0.448
12 | AGCACAGA | -0.121
13 | AAGCCTAA | -0.0457
14 | GTTCCAAA | -0.0427
15 | GAGAGACC | -0.122
16 | ACGTCGGC | 0.307
17 | CGCGCCAG | 0.104
18 | ATTCGGAC | 0.373
19 | ATTTCGGA | 0.454
20 | ATCGGTAA | 0.336
21 | CTCCGATA | 0.275
22 | AACGGATT | 0.155

Row | Sequence | PBM E-score
23 | ATATCTGA | -0.0996
24 | GTATCCTA | -0.107
25 | CAGGATTA | 0.00923
26 | CCTCGGAG | 0.408
27 | CTTCGGTA | 0.383
28 | ACGGGGGG | -0.228
29 | GTCTCGTA | -0.115
30 | CAGTCGGA | 0.316
31 | GATCCGCA | 0.316
32 | CTGCGAAC | -0.298
33 | ACAACGGC | 0.108
34 | AGGTGCTC | -0.148
35 | AGCAGTAC | 0.0047
36 | TGGGTAAA | -0.0511
37 | CTTTCTGA | -0.25
38 | CATCTCGG | 0.458
39 | ATTAGGCA | -0.144
40 | TATTCGGA | 0.426
41 | AACTCGGT | 0.286
42 | CGGAATTC | 0.322
43 | GCGCCGAC | 0.195
44 | AGCCCGGA | 0.361

Row | Sequence | PBM E-score
45 | AAGCCGAC | 0.26
46 | ACGCCGAA | 0.317
47 | AGATCAGC | 0.0618
48 | ATGCTCGA | -0.139
49 | CCAGATAC | -0.122
50 | CTCCGGAA | 0.391
51 | TGAGTGAA | -0.295
52 | ATTCTCGG | 0.425
53 | CCGAGCCG | 0.468
54 | CTGACGCA | -0.298
55 | AGGTCGGA | 0.345
56 | TAGCCCGA | 0.245
57 | GCTTTCAC | -0.148
58 | CCCGAAGA | 0.403
59 | AACCGACA | 0.286
60 | CCGGAAAG | 0.366
61 | AACGGACA | 0.0833
62 | GACCCGAC | 0.384
63 | ATTCCGCA | 0.169
64 | ATACCAGC | -0.121
65 | CATCGGTA | 0.345
66 | CCCCGAAA | 0.34

Row | Sequence | PBM E-score
67 | ATCTCGGC | 0.442
68 | AGCGGATC | 0.255
69 | GCCGAGAC | 0.392
70 | CGGAGCCG | 0.352
71 | GCTCCGAC | 0.238
72 | AACACCGG | 0.248
73 | CATCCAGG | -0.178
74 | AACCGGAG | 0.23
75 | CCGAGAGC | 0.388
76 | GCCCATTA | -0.168
77 | GTTCCTTA | 0.0117
78 | ATACGGGA | 0.237
79 | CCTTCGCA | -0.236
80 | GATCGGGC | 0.22
81 | GCTTGAGA | -0.312
82 | ACGAACGC | -0.15
83 | CGAAATGC | 0.124
84 | ACCATCCC | 0.0842
85 | CAGAGAAG | -0.0211
86 | AGTTCCCA | -0.0388
